Compound activity (PubChem)
Tat transport: E. coli Tat export inhibitors, primary screen, MC4100, TorA-mCherry reporter, fluorescence, single point; inhibition, % at 10 µM; hit rate 0.036% among 340,000; AID 488895, 2010;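 active means mean replicate inhibition at least 50% and at least half of replicates individually reaching 50%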;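 further: exported cargo escapes ClpAP degradation while cytoplasmic cargo is degraded and loses fluorescence; 0% = median of neutral control wells and 100% = median of NaSCN control wells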
AddAB inh: growth inhibition of E. coli expressing H. pylori AddAB, primary screen, AddAB inhibitor project, absorbance; AID 435030, 2010; inhibition, % at 11.9 µM; hit rate 0.29% among 330,000; in the data active means inhibition above about 12%;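 further: 0% = vehicle wells of infected cells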
phage Ecoli inh: growth loss of phage-infected E. coli, primary screen, RecBCD inhibitor project, absorbance, with phage, HTS; inhibition, % at 11.9 µM; hit rate 0.26% among 360,000; AID 651602, 2012; in the data active means inhibition above about 11%
E coli growth-1: E. coli growth inhibition, primary screen, OD600; Escherichia coli growth, 23 h; hits give low values; hit rate 0.21% among 330,000; OD600 absorbance (no concentration beside the values);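 active means OD600 absorbance below the run mean of sample wells minus 3.6 SD, in any replicate, cut at about 0.56 in these data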
E coli growth-2: E. coli V3065 growth inhibition, primary screen, counter-screen for AddAB inhibitor project, absorbance, OD600. AID 449728, 2010. 18 h. hit rate 0.27% among 330,000. inhibition, % at 11.9 µM;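 active means inhibition above the campaign's mean inhibition across all tested compounds plus 3 SD, cut at about 9.9% in these data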;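 further: uninfected addAB+ strain grown without phage in ampicillin broth; 0% = DMSO wells and 100% = ciprofloxacin 0.95 µg/ml wells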
RecBCD conf: growth loss of phage-infected RecBCD+ E. coli, confirmation, RecBCD inhibitor project, absorbance, E. coli V66, T4 gene 2 phage; E. coli V66 + T4 2- phage, growth OD; inhibition, % at 11.9 µM; shares compounds with phage Ecoli inh; AID 651982, 2013; hit rate 45% among 890;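 active means mean inhibition over triplicates exceeding the hit threshold derived in the original primary screen, cut at about 11% in these data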
Ecoli viability: E. coli viability inhibition, counter-screen for RecBCD inhibitor project, absorbance, high throughput. shares compounds with phage Ecoli inh. absorbance (OD) growth. inhibition, % at 11.9 µM. hit rate 29% among 890. AID 651983, 2013; in the data active means inhibition above about 20%;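 further: E. coli strain V66 grown with compound alone and no phage infection; 0% = bacteria with DMSO vehicle only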
AddAB phage OD: growth loss of phage-infected AddAB-carrying E. coli, confirmation, counter-screen for RecBCD inhibitor project, absorbance, E. coli V3065, T4 phage; shares compounds with phage Ecoli inh; E. coli expressing H. pylori AddAB + T4 phage, OD growth; gene 2 mutant T4, recBCD-deleted host; inhibition, % at 11.9 µM; hit rate 45% among 890; AID 651984, 2013;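 active means mean inhibition above the solvent-only control wells' mean plus 3 SD, cut at about 22% in these data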;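 further: higher means less bacterial growth from phage killing when AddAB is blocked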
* = called active by the depositor. An excerpt weighted towards active compounds, which were near 0.51% of everything screened.

Results for COC(=O)C1=C(c2ccc(OCc3ccccc3)cc2)CC2CCC1N2C(=O)NCc1ccc([N+](=O)[O-])cc1 (stereo not drawn) ?
E coli growth-1: 0.739

How did COC(=O)C1=C(c2cc3ccccc3s2)CC2CCC1N2C(=O)NCCS(C)=O (stereo not drawn) do in these assays?
E coli growth-1: 0.677

Results for CCOC(=O)[C@]12Cc3cc(OC)ccc3C1N(Cc1ccccc1)C(=O)c1cc(F)c(F)cc12 (stereo partly drawn) ?
E coli growth-1: 0.704

Results for O=[N+]([O-])c1ccc(N(CCO)CCO)c2c1no[n+]2[O-] ?
phage Ecoli inh: 93.2*; RecBCD conf: 84.5*; Ecoli viability: 91.5*; AddAB phage OD: 100.2*

Results for COC(=O)c1c2[n+](cc3cc(OC)c(OC)cc13)CCc1cc(OC)c(OC)cc1-2 ?
Tat transport: -2.1; AddAB inh: 0.3; phage Ecoli inh: 15.5*; E coli growth-1: 0.67; E coli growth-2: -0.3; RecBCD conf: -4.6; Ecoli viability: -4.8; AddAB phage OD: -1.8

Results for CCOC(=O)[C@]12Cc3cc(Cl)ccc3[C@H]1N(C1CCCCC1)C(=O)c1cc(OC)ccc12 ?
phage Ecoli inh: 11.2*; RecBCD conf: 5.1; Ecoli viability: 4.0; AddAB phage OD: -4.5

Results for CC(N)C(=O)NC1C2C(=C(O)CC(O)C2O)C(=O)OC1(C)C(Cl)Cl (stereo not drawn) ?
Tat transport: 82.3*; phage Ecoli inh: 98.7*; RecBCD conf: 104.2*; Ecoli viability: 106.1*; AddAB phage OD: 97.0*

What do the screens show for `CCN1/C(=C/C=C/C2=[N+](CC)c3ccccc3C2(C)C)C(C)(C)c2ccccc21`?
phage Ecoli inh: 25.4*; RecBCD conf: 17.9*; Ecoli viability: 21.0*; AddAB phage OD: 43.4*

How did Oc1c(Cl)cccc1Cc1cc(Cl)cc(Cl)c1O do in these assays?
Tat transport: 5.2; phage Ecoli inh: 14.5*; E coli growth-1: 0.383*; RecBCD conf: 4.9; Ecoli viability: 7.8; AddAB phage OD: 6.5

How did COC(=O)C1=C(c2ccc(C(C)=O)cc2)CC2CCC1N2C(=O)N1CCOCC1 (stereo not drawn) do in these assays?
E coli growth-1: 0.709

How did CN(C)C1C(=O)C(C(N)=O)=C(O)C2(O)C(=O)C3=C(O)c4c(O)cccc4C(C)(O)C3C(O)C12 (stereo not drawn) do in these assays?
Tat transport: 138.0*; AddAB inh: -2.4; phage Ecoli inh: 98.9*; E coli growth-1: 0.064*; E coli growth-2: -3.2; RecBCD conf: 101.5*; Ecoli viability: 104.1*; AddAB phage OD: 102.4*
